The text below walks through data of PubChem BioAssay AID1508600 (Functional Genomics Laboratory (NCATS/FGL), 2020).

Screen size: about 53,000 sequences; about 3,700 (7%) were called active.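 Rule for the calls: active = gene knockdowns whose robust z-score for IL-1 alpha signal is at least 2 or at most -2, so actives lie on both sides; inactive = the rest.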 The entries come from a sample that favours actives as a whole.

The assay can be described thus: Components of the Cytosolic LPS Sensing Pathway: Gene Identification via Genome-wide siRNA Screen.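 Note: robust z of the log signal after scaling to non-targeting control siRNA wells of the plate.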 The conditions noted are these: RAW264.7 macrophages, IL-1a HTRF, actives lie on both sides, screened at 100 nM (by protocol), cells primed 5 h with Pam3CSK4 first. In short, it runs like this: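 Mouse macrophage line RAW264.7 is transfected with siRNA (100 nM final), grown 48h, primed with TLR ligand Pam3CSK4 5 h and given intracellular LipidA 24 h. IL-1a in supernatant is read by HTRF and viability by luminescence.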
In general terms: TR-FRET usually uses a lanthanide donor and a delayed reading to cut background.
With GCUAAACUUAAGUCCAUCATT against Supt7l, the z-score was -0.592 (inactive).

GGCACAAAGCAAGAUUACCTT against Cebpz: the z-score is 0.422 (inactive). With GGGUUUUUUUAGAGAGAUUTT against Susd3 the figure was -2.11 (active). For CCUGCUCUUCGUUAUCUUGTT against Olfr552 the value was 1.59 (inactive).

Turning to CGAACAGAAACAGUUAUUATT against Gbp2, the z-score is 1.01 (inactive). For CGGCCUGACAUCAACCUUGTT against Fam193b the value was -0.915 (inactive). For GGAUAUACAAAGGAACGCATT against Wdr20rt the value was -0.862 (inactive); for CCGGUUGUUUUGAGUGUUGTT against Rad9b, 1.09 (inactive); for GGAAGUGUGAACUUCAUCATT against Zdhhc6, 2.78 (active). For “GGAUGUGACAUGAAUCCUGTT against Ankle1” the value was -0.49 (inactive). Take GGAUUUCGAGAUAACUAUGTT against Tbr1: the z-score was -0.0186 (inactive).

Take GGAAAAAGCGGAAAUUCAGTT against Pgbd5: the z-score is -0.276 (inactive). With GCUUCUUGAAAGUACAUUGTT against Nae1 the figure was 0.386 (inactive).

Take GGAUGUGUUCUAUUCUAUATT against Oprl1: the z-score was 0.134 (inactive). For CCAGUUAAGCCAAACUAUGTT against Wdr5 the value was -2.21 (active); for GGCCAACCUGGAGAACUUGTT against Atp6v1c2, 0.441 (inactive). For the sequence GGCUGUGGAUCUUCUCUGUTT against Cnksr3, the z-score is -1.05 (inactive). For GGCUUACCUGAACUUUCUGTT against Degs2 the value was -0.381 (inactive); for GGAUGGCUACCGAAAAAAUTT against Eif3c, 0.967 (inactive); for GGUAAAGCAGUACCUUUCUTT against Mitf, 2.53 (active). As to GGACAAUGAAGGAAUUGAUTT against Mdm4, the z-score was -0.579 (inactive). For CCAAGACUCUUUAUUCAACTT against Rasip1 the value was 0.774 (inactive); for GGCCUUCAUUGAGAUGAACTT against Ptbp1, -1.17 (inactive). With GACGCAGAUGGUAUUUUUUTT against Orm2 the figure was 1.24 (inactive). With GGAAUGCUGAAGUAAAAAATT against Olfr1259 the figure was -0.808 (inactive); with GGGAAGGAGAGUAUUCCAATT against Mrpl14, 3.44 (active); with GGAGAAAAGCAAUAAUGAATT against Klf12, -1.07 (inactive). For the sequence CGGGACCUUGUUGAUAACUTT against Tmem130, the z-score was 0.811 (inactive). As for CCCUAACUCUGUUAAUGCATT against Casp14, the z-score is -0.627 (inactive).

Consider GCCGAUAGCAUAGACAGUGTT against Kansl2, for which the z-score was 0.6 (inactive).
